We go through 27 compounds from PubChem BioAssay (EPA / NIEHS).

Where “and” joins values, the source holds several entries; their conditions need not be identical. Equal entries are not always repeated. Calls of active or inactive are those of the source. The calls were made as follows: active = hit-call score of the fitted dose curve at least 0.9, where 1 is the maximum; inactive = score below 0.9.

Sequence of Tumor necrosis factor (Homo sapiens) (P01375 whole entry, looked up): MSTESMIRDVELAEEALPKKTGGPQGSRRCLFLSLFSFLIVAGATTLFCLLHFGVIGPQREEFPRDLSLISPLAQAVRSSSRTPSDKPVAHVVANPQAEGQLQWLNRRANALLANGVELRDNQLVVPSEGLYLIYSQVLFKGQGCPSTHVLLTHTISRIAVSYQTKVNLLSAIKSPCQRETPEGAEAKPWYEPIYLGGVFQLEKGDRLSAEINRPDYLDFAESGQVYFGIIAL

Read-out in the first experiment: Interleukin 6 (IL6), IL6 (gene 3569)
Briefly: BSK_BT_xIL6: BioMAP Diversity Plus: BT Assay for Interleukin 6 (IL6) Biomarker Activity (AID 2284228). Conditions: primary human B cells with PBMC. Put shortly:
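Chemical added to human B cell/PBMC co-culture → 24 h → supernatant IL-6 by Luminex xMAP → fit vs DMSO baseline, upward direction.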
For the compound `CCCCCCCCCCCCCCCC[N+](C)(C)CC`, the concentration at half-maximal activity (AC50) is 13.4 µM (active).

For the compound `C#CC1(O)CC[C@H]2[C@@H]3CCC4=CCCC[C@@H]4[C@H]3CC[C@@]21C` (some centres undefined), the AC50 is 28.1 µM (active).

`C/C=C\C/C=C/CCCCCCCCOC(C)=O`: the AC50 is 15.2 µM (active).

On to `O=c1c2ccccc2oc2ccccc12`, for which the outcome was inactive.

Consider `CC(C)C(=O)C(C)C`, for which the outcome was inactive.

Regarding `C=CCOc1c(Br)cc(Br)cc1Br`, the outcome was inactive.

With `O=C(Cl)c1cc(C(=O)Cl)cc(C(=O)Cl)c1`, the AC50 was 27.6 µM (active).

For `O=C(Nc1ccccc1SSc1ccccc1NC(=O)c1ccccc1)c1ccccc1`, the AC50 was 13.2 µM (active).

Turning to `CC(C)(c1cc(Br)c(OCCO)c(Br)c1)c1cc(Br)c(OCCO)c(Br)c1`, the AC50 was 16.2 µM (active).

Regarding `O=Nc1ccc(O)cc1`, the result was inactive.

For `c1ccc2c(c1)ccc1ncccc12`, the half-maximal activity concentration (AC50) is 1.14 µM (active).

Take `CCCCCCCCc1ccc(Nc2ccc(CCCCCCCC)cc2)cc1`: the outcome was inactive.

As to `c1ccc2c(c1)ccc1cc3c(ccc4ccccc43)cc12`, the AC50 was 3.57 µM (active) and 15 nM (active).

`N#[N+]c1ccc2c(S(=O)(=O)[O-])cccc2c1O`: the result was inactive.

For the compound `S=C(NC1CCCCC1)NC1CCCCC1`, the outcome was inactive.

For the compound `C=CCOCC(O)CCl` (centres undefined), the outcome was inactive.

Take `CCCCC/C=C\C/C=C\CCCCCCCC(=O)OC`: the AC50 is 24.8 µM (active).

Take `CCOc1nc(F)cc2nc(S(=O)(=O)Nc3c(Cl)cccc3C(=O)OC)nn12`: the outcome was inactive.

On to `CCCCC(CC)COC(=O)c1ccccc1O` (centres undefined), for which the result was inactive.

`CC1OC1C1CCC2(C)OC2C1` (centres undefined): the outcome was inactive.

With `c1ccc(-c2ccccn2)nc1`, the result was inactive.

In the case of `CCO[Si](CCCN=C=O)(OCC)OCC`, the result was inactive.

For the compound `CCCCNc1ccc(NCCCC)c2c1C(=O)c1ccccc1C2=O`, the result was inactive.

For `COCc1c(C(C)C)nc(C(C)C)c(/C=C/[C@@H](O)C[C@@H](O)CC(=O)O)c1-c1ccc(F)cc1`, the AC50 is 0.494 µM (active).

As to `C=CC=CC=CCCCCC`, the AC50 was 6.43 µM (active).

Regarding `C=CC(=O)OCC(Br)CBr` (centres undefined), the AC50 is 12.9 µM (active).

Turning to `COc1ccc2nc(N)sc2c1`, the outcome was inactive.

Read-out in a further experiment: Tumor necrosis factor (Homo sapiens) (UniProt P01375)
Briefly: BSK_BT_xTNFa: BioMAP Diversity Plus: BT Assay for Tumor necrosis factor alpha (TNF-alpha) Biomarker Activity (AID 2284230). As to conditions: primary human B cells with PBMC. The method in brief: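 Compounds were added to a B cell plus PBMC co-culture, and after 24 h secreted TNF-alpha was quantified with Luminex xMAP technology, with responses fitted upward from the DMSO control.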
In the case of `CCCCCCCCCCCCCCCC[N+](C)(C)CC`, the AC50 was 12 µM (active).

As for `C#CC1(O)CC[C@H]2[C@@H]3CCC4=CCCC[C@@H]4[C@H]3CC[C@@]21C` (some centres undefined), the AC50 is 34.2 µM (active).

`C/C=C\C/C=C/CCCCCCCCOC(C)=O`: the AC50 was 20 µM (active).

As for `O=c1c2ccccc2oc2ccccc12`, the outcome was inactive.

As for `CC(C)C(=O)C(C)C`, the result was inactive.

In the case of `C=CCOc1c(Br)cc(Br)cc1Br`, the outcome was inactive.

In the case of `O=C(Cl)c1cc(C(=O)Cl)cc(C(=O)Cl)c1`, the concentration at half-maximal activity (AC50) is 31.9 µM (active).

With `O=C(Nc1ccccc1SSc1ccccc1NC(=O)c1ccccc1)c1ccccc1`, the AC50 is 11.7 µM (active).

For the compound `CC(C)(c1cc(Br)c(OCCO)c(Br)c1)c1cc(Br)c(OCCO)c(Br)c1`, the AC50 is 30.2 µM (active).

In the case of `O=Nc1ccc(O)cc1`, the outcome was inactive.

Regarding `c1ccc2c(c1)ccc1ncccc12`, the outcome was inactive.

For the compound `CCCCCCCCc1ccc(Nc2ccc(CCCCCCCC)cc2)cc1`, the outcome was inactive.

As for `c1ccc2c(c1)ccc1cc3c(ccc4ccccc43)cc12`, the result was inactive.

With `N#[N+]c1ccc2c(S(=O)(=O)[O-])cccc2c1O`, the result was inactive.

In the case of `S=C(NC1CCCCC1)NC1CCCCC1`, the result was inactive.

Consider `C=CCOCC(O)CCl` (centres undefined), for which the result was inactive.

As for `CCCCC/C=C\C/C=C\CCCCCCCC(=O)OC`, the AC50 is 30 µM (active).

Consider `CCOc1nc(F)cc2nc(S(=O)(=O)Nc3c(Cl)cccc3C(=O)OC)nn12`, for which the outcome was inactive.

For the compound `CCCCC(CC)COC(=O)c1ccccc1O` (centres undefined), the result was inactive.

For `CC1OC1C1CCC2(C)OC2C1` (centres undefined), the result was inactive.

Regarding `c1ccc(-c2ccccn2)nc1`, the result was inactive.

Regarding `CCO[Si](CCCN=C=O)(OCC)OCC`, the result was inactive.

On to `CCCCNc1ccc(NCCCC)c2c1C(=O)c1ccccc1C2=O`, for which the outcome was inactive.

Consider `COCc1c(C(C)C)nc(C(C)C)c(/C=C/[C@@H](O)C[C@@H](O)CC(=O)O)c1-c1ccc(F)cc1`, for which the AC50 is 0.512 µM (active).

Consider `C=CC=CC=CCCCCC`, for which the outcome was inactive.

With `C=CC(=O)OCC(Br)CBr` (centres undefined), the concentration at half-maximal activity (AC50) was 28.1 µM (active).

For the compound `COc1ccc2nc(N)sc2c1`, the result was inactive.

By AC50 is commonly meant the midpoint of the concentration-response curve, whichever way the signal moves.
